A selection: hits, their analogues and other compounds. The true share with any hit is near 10%.
BAZ2B block – inhibitors of human BAZ2B bromodomain; AID 504333; AlphaScreen BAZ2B-H3K14Ac peptide displacement; hit rate 4.4% among 360,000; Q9UIF8; Potency, µM (titrated, usually from 114 µM), for inactives: top-dose activity change, negative = inhibition, hits mostly inhibitors; also: potency is read from the fitted curve at half-maximal effect; % is scaled to controls: 0 for no effect and ±100 for the full control effect; nearly all actives have a fitted effect of over 60% in size
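Compounds, titrated to a top concentration of 110 uM, were incubated 30 min at room temperature with preformed BAZ2B/acetyl-K14 H3 peptide complex (50 nM each). Proximity signal was measured by AlphaScreen after 20 min with beads.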
Six1-Eya2 inh – Six1/Eya2 interaction inhibition; Q15475+O00167; AlphaScreen GST-Six1/His-Eya2 binding, biochemical; hits give low values; activity change, % (concentration not given with the values); hit rate 0.56% among 360,000; AID 651725; in the data active = activity change below about -65%; inconclusive = mostly about -30% to -63%; also: % is scaled to controls: 0 for no effect and ±100 for the full control effect
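Six1/Eya2 binding was read as AlphaScreen signal after compounds were pinned into GST-Six1 plus His-tagged Eya2 (5X stock 250/500 nM) in pH 8.0 Tris/NaCl/TCEP buffer, beads added, then incubated 1 h, 37 C, dark.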
CtBP-E1A inh – CtBP/E1A binding inhibition; AlphaScreen GST-E1A/His-CtBP binding, 1536-well; hits give low values; activity change, % (concentration not given with the values); hit rate 0.49% among 340,000; in the data active = activity change below about -65%; inconclusive = mostly about -30% to -63%; also: % is scaled to controls: 0 for no effect and ±100 for the full control effect
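GST-E1A and His-tagged CtBP (125 nM each as 5X stock) were preincubated with pin-transferred compound for 2 h at 37 °C in the dark, then glutathione donor and nickel acceptor beads were added for 1 h before AlphaScreen reading.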
HP1b chromo inh – HP1-beta chromodomain-methylated histone interaction inhibition; Potency, µM (doses to about 114 µM), for inactives: at the top dose activity change, negative = inhibition, most hits filed as inhibitors; hit rate 0.56% among 390,000; AID 540317; P83916; AlphaScreen HP1-beta / biotin-H3K9me3 peptide binding; also: potency is read from the fitted curve at half-maximal effect; nearly all actives have a fitted effect of over 70% in size
Target sequence (P83916 whole entry, looked up): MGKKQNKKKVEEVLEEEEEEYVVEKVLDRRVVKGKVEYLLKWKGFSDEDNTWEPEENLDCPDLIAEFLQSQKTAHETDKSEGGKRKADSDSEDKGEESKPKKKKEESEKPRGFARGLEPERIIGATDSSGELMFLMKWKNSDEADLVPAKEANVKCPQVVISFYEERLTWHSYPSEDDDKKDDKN
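AlphaScreen: HP1-beta (50 nM) preformed 30 min with biotin-H3(1-18)K9me3 peptide (50 nM) in PBS pH 7.4, 0.01% Tween-20. Compound added for 30 min at RT, then streptavidin donor/nickel chelate acceptor beads (10 ug/mL) for 30 min.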
JMJD2A Tudor inh – inhibitors of human JMJD2A Tudor domain. AlphaScreen JMJD2A-Tudor / H3K4me3 peptide binding. Potency, µM (highest dose often 114 µM), inactives show at the highest dose activity change, negative = inhibition, hits mostly inhibitors. hit rate 4.4% among 390,000. AID 504339; also: potency is read from the fitted curve at half-maximal effect; % is scaled to controls: 0 for no effect and ±100 for the full control effect; nearly all actives have a fitted effect of over 50% in size
G9a inh – G9a (human) methyltransferase inhibition. Q96KQ7. G9a H3K9 monomethylation, AlphaScreen, 2 h. Potency, µM (highest dose often 102 µM), inactives show at the top dose activity, negative = inhibition, most hits filed as inhibitors. hit rate 8.8% among 350,000; also: potency is read from the fitted curve at half-maximal effect; % is scaled to controls: 0 for no effect and ±100 for the full control effect; nearly all actives have a fitted effect of over 75% in size
Target sequence (Q96KQ7 913-1193 limits assumed): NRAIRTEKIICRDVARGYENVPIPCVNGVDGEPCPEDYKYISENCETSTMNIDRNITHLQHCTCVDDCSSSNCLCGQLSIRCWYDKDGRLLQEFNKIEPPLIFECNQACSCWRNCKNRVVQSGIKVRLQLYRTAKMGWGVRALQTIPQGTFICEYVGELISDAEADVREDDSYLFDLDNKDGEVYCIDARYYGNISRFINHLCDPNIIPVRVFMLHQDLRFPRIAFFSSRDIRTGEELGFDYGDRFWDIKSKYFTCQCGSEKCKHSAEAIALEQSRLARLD
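G9a (20 nM) was preincubated 15 min with compound, then reacted 2 h at room temperature with 500 nM biotin-H3K9 peptide and 20 µM SAM. Monomethyl-H3K9 detected by AlphaScreen using anti-H3K9me1 antibody.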
Starred values were filed as active, the others as inactive; ? = inconclusive; nt = no result shown; [ ] = remark or other dose. Unless noted, calls follow the shape of the dose curve; as a rule, active = well fitted inhibition curve with a large enough effect; inconclusive = small, poorly fitted or top-dose-only effect; inactive = no such curve, though single readings can be large or run the other way.

SMILES | BAZ2B block | Six1-Eya2 inh | CtBP-E1A inh | HP1b chromo inh | JMJD2A Tudor inh | G9a inh
Cc1cn([C@H]2C[C@H](O)[C@@H](/C=C/C(=O)NCCC(C)C)O2)c(=O)[nH]c1=O | nt | 7.5 | 9.8 | nt | nt | nt
Cc1ccc2nc(NC(=O)C3CCCN(S(=O)(=O)c4cccc5nsnc45)C3)sc2c1 (centres undefined) | -38.6% | -10.9 | -13.8 | -3.1% | ? | 35.5µM*
O=C(COc1ccc2ccccc2c1)Nc1cccc(C(=O)Nc2ccccc2C(=O)O)c1 | -11.3% | -10.1 | -6.3 | 3.0% | ? | 12.0%[59 µM]
COc1cc(C(C#N)N2N=C(c3ccccc3)CC2c2ccccc2)ccc1O (centres undefined) | 22.9% | 0.0 | 5.3 | 16.7% | -18.9% | -48.3%[59 µM]
Nc1nc(Nc2cccc(F)c2)nc2ccccc12 | ? | 8.0 | 1.9 | 16.0% | -19.7%[57.1 µM] | 56.2µM*
CCN1CCN(C(=O)c2ccc3c(c2)N(Cc2ccc(F)cc2)C(=O)c2ccccc2S3(=O)=O)CC1 | -13.8% | nt | nt | 14.8% | -21.5% | -28.1%[59 µM]
CCn1c(=O)cc(OCC(=O)O)c2ccccc21 | 2.4% | 8.1 | 4.0 | 67.4% | -9.9% | -2.1%
CCO/C(=C/c1sc2ccc(OC)cc2[n+]1CCCS(=O)(=O)[O-])CC | -10.2% | -14.0 | 1.7 | 69.3% | 23.2% | -2.7%[59 µM]
CN1CCN(C(=O)C23CC4CC(C)(CC(C)(C4)C2)C3)CC1 | -10.9% | 3.4 | 5.5 | 48.4% | -3.0% | 56.2µM*
CCOc1cc(N2CCOCC2)c(OCC)cc1NC(=O)CN1C(=O)C2CC=CCC2C1=O (centres undefined) | -3.4% | -4.9 | 5.5 | 14.0% | -16.2% | 16.4%
COc1ccc(C(C[N+](=O)[O-])c2c(-c3ccccc3)cc3ccccn23)cc1OC (centres undefined) | ? | -14.3 | -4.9 | -5.3% | -21.3%[57.1 µM] | 10µM*
COCC(=O)N[C@H]1CC[C@@H](CC(=O)NCc2ccccc2OC)O[C@@H]1CO | nt | -5.1 | 0.1 | nt | nt | nt
Cc1cc2c(cc1C)/C(=N/NC(=O)c1ccccn1)CCC2 | 50.1µM* | -21.2 | -28.8 | 53.7% | -5.6% | nt
CN(CC(=O)Nc1cccc(F)c1)C(=O)c1ccc(COc2ccccc2)cc1 | -9.0% | -70.3* | -9.4 | 3.2% | -6.6% | -32.3%
O=S(=O)(Nc1ccc(O)c(CN2CCCCC2)c1)c1ccccc1 | -3.6% | -6.7 | -1.7 | 15.3% | -5.7% | 44.7µM*
CCC(C)CCCCCCCCCCC(=O)O (centres undefined) | nt | -9.0 | 4.8 | 57.7% | 50.1µM* | nt
O=C(CN1CCOCC1)Nc1ccc(Cl)c(Cl)c1 | -35.0% | -1.1 | 4.6 | ? | 28.2µM* | 8.91µM*
CC1CN(C(=O)CCc2cc(C(C)(C)C)c(O)c(C(C)(C)C)c2)CC(C)O1 (centres undefined) | 1.3% | 7.2 | 2.5 | 51.5% | -12.3% | 77.2%
O=C(Cc1ccccc1)Nc1cccc(S(=O)(=O)N2CCCCCC2)c1 | 2.0% | -1.1 | 0.5 | 29.0% | -17.6% | -1.3%[12.7 µM]
COc1ccc(N=Nc2n(C)c3ccccc3[n+]2C)cc1 | 39.8µM* | nt | nt | nt | nt | nt
Oc1ccc(C2CNCc3sccc32)cc1O (centres undefined) | 15.1% | -14.5 | 1.9 | ? | 50.1µM* | 2.99µM*
COc1ccc(/C=N/Nc2nnc(C)n2N)cc1OC | -10.8% | ? | -0.3 | 35.0% | -5.3% | -27.8%
CCOC(=O)C1=C(C)NC(SC)=C(C#N)C1CC(C)C (centres undefined) | 18.9% | 4.2 | 9.7 | 46.6% | 10.0% | -7.1%[12.7 µM]
COc1cc(C2c3c(oc4ccccc4c3=O)C(=O)N2c2nnc(C(C)C)s2)cc(OC)c1OC (centres undefined) | -3.2% | nt | nt | 15.7% | -13.4% | 4.7%[59 µM]
COC(=O)c1ccc(NC(=O)Nc2ccc([N+](=O)[O-])cc2)cc1 | -1.2% | -0.9 | nt | 33.4% | -6.5% | nt
CCCN(CCC)c1ccc(CC(=O)NC(C)Cc2ccccc2)cc1 (centres undefined) | ? | -18.2 | -6.2 | -36.1% | ? | 10µM*
COc1ccc(Cl)cc1S(=O)(=O)N1CCN(Cc2ccc3c(c2)OCO3)CC1 | -27.7% | -10.3 | -14.5 | 8.5% | -31.3% | -1.7%[12.7 µM]

Bioassay records: PubChem BioAssay, National Center for Advancing Translational Sciences (NCATS)
